Measured values published in PubChem BioAssay AID1159580 (chemical genetic matrix, 2015).
Several values for one entry are separate records, joined by “and”; a condition that tells them apart may be missing. Identical values can stand only once. About 2,000 (36%) of roughly 5,500 compounds were called active. About 18% were inconclusive and are not listed. Cut-off read from the data, not from the text of the source: active = normalized growth mostly below about 0.91 (no sharp cut-off); inconclusive = no clear call, values can overlap the other calls; inactive = mostly above about 0.92. This is one part of the list.

Assay: chemical genetic growth profiling, strain panel (AID 1159580);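 note: tested at 20 µM; growth read once vehicle control cultures reached saturation at 30 °C; 1 = growth at the plate median or of vehicle wells; lower values mean less growth of the strain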
Details: S. cerevisiae deletion strains, growth OD

Measured: normalized growth

CC(Cc1cccc(C(F)(F)F)c1)NCCOC(=O)c1ccccc1 (configuration not stated)
active: locus YAL021C, strain ccr4, stronger effect = lower value 0.853 | locus YAL026C, strain drs2, stronger effect = lower value 0.582 | locus YBR021W, strain FUR4, stronger effect = lower value 0.513 | locus YDR069C, strain doa4, stronger effect = lower value 0.845 | locus YDR388W, stronger effect = lower value 0.811 | locus YER015W, strain faa2, stronger effect = lower value 0.899 | locus YFR010W, strain ubp6, stronger effect = lower value 0.831 | locus YGR229C, strain SMI1, stronger effect = lower value 0.612
inactive: locus YAL013W, strain DEP1, stronger effect = lower value 0.98 | locus YAL030W, strain snc1, stronger effect = lower value 0.964 | locus YBL061C, strain skt5, stronger effect = lower value 0.968 | locus YBR009C, strain hhf1, stronger effect = lower value 0.953 | locus YBR023C, strain chs3, stronger effect = lower value 0.936 | locus YBR171W, strain sec66, stronger effect = lower value 0.975 | locus YBR229C, strain ROT2, stronger effect = lower value 1.01 | locus YBR231C, strain swc5, stronger effect = lower value 0.948 | locus YBR279W, strain paf1, stronger effect = lower value 0.964 | locus YCL011C, strain gbp2, stronger effect = lower value 0.971 | locus YCL016C, strain dcc1, stronger effect = lower value 0.969 | locus YCL029C, strain bik1, stronger effect = lower value 1.03 | locus YCL061C, strain MRC1, stronger effect = lower value 0.978 | locus YCL069W, strain vba3, stronger effect = lower value 0.967 | locus YCR088W, strain abp1, stronger effect = lower value 0.994 | locus YDL005C, strain med2, stronger effect = lower value 0.999 | locus YDL035C, strain GPR1, stronger effect = lower value 0.917 | locus YDL040C, strain nat1, stronger effect = lower value 0.994 | locus YDL074C, strain BRE1, stronger effect = lower value 0.914 | locus YDL101C, strain DUN1, stronger effect = lower value 0.996 | locus YDL134C, strain PPH21, stronger effect = lower value 0.958 | locus YDL185W, strain tfp1, stronger effect = lower value 1.02 | locus YDL192W, strain arf1, stronger effect = lower value 0.988 | locus YDR001C, strain nth1, stronger effect = lower value 0.992 | locus YDR101C, strain arx1, stronger effect = lower value 0.999 | locus YDR137W, strain rgp1, stronger effect = lower value 0.916 | locus YDR150W, strain NUM1, stronger effect = lower value 0.997 | locus YDR159W, strain sac3, stronger effect = lower value 0.995 | locus YDR162C, strain NBP2, stronger effect = lower value 0.945 | locus YDR195W, strain ref2 1.01 | locus YDR297W, strain sur2, stronger effect = lower value 0.973 | locus YDR318W, strain mcm21, stronger effect = lower value 0.963 | locus YDR334W, strain swr1, stronger effect = lower value 0.997 | locus YDR335W, strain msn5, stronger effect = lower value 0.959 | locus YDR392W, strain spt3, stronger effect = lower value 1.03 | locus YDR502C, strain sam2, stronger effect = lower value 0.974 | locus YEL003W, strain gim4, stronger effect = lower value 0.924 | locus YEL037C, strain rad23, stronger effect = lower value 0.973 | locus YEL061C, strain CIN8 (second series), stronger effect = lower value 0.988 | locus YEL061C, strain CIN8, stronger effect = lower value 0.993 | locus YER016W, strain bim1, stronger effect = lower value 1 | locus YER110C, stronger effect = lower value 1.01 | locus YER111C, strain swi4, stronger effect = lower value 0.997 | locus YER155C, strain BEM2 (second series), stronger effect = lower value 0.934 | locus YER155C, strain BEM2, stronger effect = lower value 1.02 | locus YER167W, strain BCK2, stronger effect = lower value 0.985 | locus YGL078C, strain dbp3, stronger effect = lower value 1.01 | locus YGL086W, strain mad1, stronger effect = lower value 0.953 | locus YGL167C, strain pmr1, stronger effect = lower value 0.991 | locus YGL173C, strain kem1, stronger effect = lower value 0.919 | locus YGL227W, strain vid30, stronger effect = lower value 0.995 | locus YGL240W, strain doc1, stronger effect = lower value 0.945 | locus YGL248W, strain PDE1, stronger effect = lower value 0.957 | locus YGL253W, strain hxk2, stronger effect = lower value 0.96 | locus YGR078C, strain PAC10, stronger effect = lower value 0.921 | locus YGR135W, strain pre9, stronger effect = lower value 0.914 | locus YGR252W, strain gcn5, stronger effect = lower value 0.923 | locus YHR013C, strain ard1, stronger effect = lower value 0.963 | locus YHR027C, strain rpn1, stronger effect = lower value 0.941 | locus YHR079C, strain IRE1 (second series), stronger effect = lower value 1 | locus YHR079C, strain IRE1, stronger effect = lower value 0.981 | locus YHR094C, strain hxt1, stronger effect = lower value 1.02 | locus YHR129C, strain ARP1, stronger effect = lower value 1 | locus YHR142W, strain chs7, stronger effect = lower value 0.925 | locus YHR200W, strain rpn10, stronger effect = lower value 0.996 | locus YIL066C, strain RNR3, stronger effect = lower value 0.962 | locus YIL073C, strain SPO22, stronger effect = lower value 1.14 | locus YIL125W, strain kgd1, stronger effect = lower value 1.02 | locus YIR030C, strain dcg1, stronger effect = lower value 1 | locus YJL092W, strain hpr5, stronger effect = lower value 0.953 | locus YJL095W, strain BCK1 (second series), stronger effect = lower value 0.954 | locus YJL115W, strain asf1, stronger effect = lower value 0.979 | locus YJL129C, strain trk1, stronger effect = lower value 0.997 | locus YJL134W, strain LCB3, stronger effect = lower value 1 | locus YJL154C, strain vps35, stronger effect = lower value 0.986 | locus YJL164C, strain tpk1, stronger effect = lower value 0.953 | locus YJL166W, strain qcr8, stronger effect = lower value 0.943 | locus YJL168C, strain set2, stronger effect = lower value 1 | locus YJL187C, strain SWE1 (second series), stronger effect = lower value 0.923 | locus YJL187C, strain SWE1, stronger effect = lower value 0.978 | locus YJR043C, strain POL32, stronger effect = lower value 1.04 | locus YJR066W, strain TOR1, stronger effect = lower value 0.879
0.833 (active) and 0.974 (inactive): locus YHR030C, strain SLT2, stronger effect = lower value
0.614 (active) and 0.976 (inactive): locus YJL095W, strain BCK1, stronger effect = lower value
